# Data taken from PubChem BioAssay.
# Tested on: not listed separately
# Assay: probe aInhba binding on compound microarray – biochemical, small-molecule microarray, 635/667 nm fluorescence, primary screen (AID 1148);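 also: score merges 667nm spot fluorescence with signal-to-noise for antibody binding to printed compounds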
# Details: higher = more signal
row,SMILES,composite z-score
1,CCCCC(O)C1C=CC2C(=O)N(c3ccccc3)C(=O)C2N1Nc1ccc([N+](=O)[O-])cc1 (stereo not given),0.215
2,COc1ccc([Si](C)(C)[C@@H]2[C@@H](CC(=O)N3CCC[C@H]3CO)O[C@]3(C(=O)N(Cc4ccc(N5CCOC5=O)cc4)c4ccccc43)[C@H]2C)cc1,-0.024
3,CC(C)NC(=O)[C@@H]1c2ccccc2C(=O)N(Cc2ccccc2C(F)(F)F)[C@H]1c1ccc(CO)cc1,-0.169
4,CCCCCC1=C2CNC(Cc3ccccc3)(C(=O)OC)C=C2C(C)C1=O (stereo not given),0.222
5,CN(C)c1ccc(C(O)C2C=CC3C(=O)N(Cc4ccccc4)C(=O)C3N2n2cnnc2)cc1 (stereo not given),-0.149
6,O=C(NCC(O)CO)[C@@]1(CCS(=O)(=O)c2ccccc2)N=C(c2ccc(OCCCO)cc2)O[C@H]1c1ccccc1 (stereo not given in full),0.212
7,COCCCNC(=O)[C@@H]1c2ccccc2C(=O)N(Cc2ccc(OC(F)(F)F)cc2)[C@H]1c1ccc(CO)cc1,-0.0221
8,Cc1ccc(F)cc1S(=O)(=O)N[C@H]1CCN(Cc2ccc(OC(C)C)cc2)C1,-0.0963
9,CC1CC/C=C\[C@H]2OC34C=CCN(c5ccc(Cl)cc5)C(=O)[C@H]3N(CCCCCCO)C(=O)[C@]4(C)C2C(=O)O1 (stereo not given in full),-0.239
10,O=C1C2C=CC(C(O)c3c(F)cccc3Cl)N(Nc3ccc([N+](=O)[O-])cc3)C2C(=O)N1c1ccccc1 (stereo not given),0.142
11,[N-]=[N+]=Nc1ccccc1[C@@H]1OC(c2ccc(OCCCO)cc2)=N[C@]1(CCS(=O)(=O)c1ccccc1)C(=O)NCC(O)CO (stereo not given in full),0.0051
12,C=CC[C@@]1(C(=O)OC)N=C(c2ccc(OCCCO)cc2)O[C@@H]1c1ccccc1N=[N+]=[N-],0.286
13,COC(=O)[C@@]1(Cc2ccc(OC)cc2)[C@H]2c3cc(C(=O)N4CCCC4)n(CCn4cc([N+](=O)[O-])nc4C)c3C[C@H]2CN1C(=O)c1ccccc1,1.84
14,CN1C(=O)C2C(C3CC3)C=C3CN(Cc4cccc(Cl)c4)[C@@H]([C@@H](O)Cc4ccccc4)C3C2C1=O (stereo not given in full),-0.0221
15,COc1ccccc1CN1C(=O)c2ccccc2[C@](Cc2ccccc2I)(C(=O)NCC(C)C)[C@@H]1c1ccc(CO)cc1,0.126

# Molecular target: Torsin-1A (Homo sapiens) (UniProt O14656)
# Assay: TOR1A wild-type binding on microarray – cell lysate, small-molecule microarray, lysate, 635/667 nm, primary screen (AID 1149)
# Details: COS7 hTOR1A-WT lysate, 635 nm fluorescence, higher = more signal
# Torsin-1A (Homo sapiens), sequence (O14656 whole entry, looked up): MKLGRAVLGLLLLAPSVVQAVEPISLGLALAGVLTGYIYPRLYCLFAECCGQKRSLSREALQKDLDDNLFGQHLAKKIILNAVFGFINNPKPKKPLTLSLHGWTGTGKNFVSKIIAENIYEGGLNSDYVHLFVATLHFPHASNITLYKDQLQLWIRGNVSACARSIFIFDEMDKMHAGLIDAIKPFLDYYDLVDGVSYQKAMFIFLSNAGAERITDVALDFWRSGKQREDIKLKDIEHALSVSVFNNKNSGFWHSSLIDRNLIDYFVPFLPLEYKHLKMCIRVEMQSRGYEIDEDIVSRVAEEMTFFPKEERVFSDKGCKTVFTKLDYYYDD
row,SMILES,composite z-score
1,CCOC(=O)C1=CC[C@@H](c2ccc(OC)cc2)N(S(=O)(=O)c2ccc(C)cc2)[C@H]1c1ccc(C)cc1,-0.414
2,CCOC(=O)C[C@H]1[C@H](OC(=O)Cc2ccc3c(c2)OCO3)[C@@H](NC(=O)c2ccc3ccccc3n2)c2cc(OCCCO)ccc2N1C(=O)Cc1ccc(OC)cc1,0.509
3,CC(C)(C)N1CC=CC23O[C@@H]4C=CCOC(=O)[C@@H]4[C@H]2C(=O)N(CCO)[C@@H]3C1=O (stereo not given in full),-2.49
4,CCOC(=O)C1=CC[C@@H](c2ccc(OC)cc2)N(S(=O)(=O)c2ccc(C)cc2)[C@H]1CC,0.318
5,COc1ccc(NN2C(C(O)c3ccc(I)cc3)C=CC3C(=O)N(C4CCCCC4)C(=O)C32)cc1 (stereo not given),0.237
6,C=CCOC(=O)[C@H]1[C@@H]2C(=O)O[C@@H](c3ccccc3)[C@@H](c3ccccc3)N2[C@@H](c2ccc(OCCOC(=O)[C@@H]3C[C@@H]4C(=O)N[C@@H](CCCC[N+](C)(C)C)C(=O)N4[C@@H]3c3ccc(O)cc3)cc2)[C@]12C(=O)Nc1ccc(I)cc12,1.16
7,Cc1ccc(S[C@]2(C(=O)NCc3ccccc3)CC(=O)N(Cc3ccccc3C(F)(F)F)[C@@H]2c2ccc(CO)cc2)cc1,-1.02
8,CC(C)=CCCC(C)=CC(O)C1C=CC2C(=O)NC(=O)C2N1Nc1ccccn1 (stereo not given),1.61
9,O=C1O[C@H](c2ccccc2)[C@H](c2ccccc2)N2[C@H]1[C@@H](C(=O)O)[C@]1(C(=O)Nc3ccc(C#CCCO)cc31)[C@H]2c1ccc(OCCO)cc1,0.865
10,C=CCN1C(=O)[C@@]2(O[C@@H](CCn3cc([C@H](O)c4ccccc4)nn3)[C@H]([Si](C)(C)c3ccc(OC)cc3)[C@H]2C)c2cc(N3C(=O)c4cccc5cccc3c45)ccc21,-0.488
11,NC(=O)NCC#Cc1ccc2c(c1)[C@]1(C(=O)N2)[C@H](c2ccc(OCCO)cc2)N2[C@H](c3ccccc3)[C@H](c3ccccc3)OC(=O)[C@H]2[C@@H]1C(=O)O,-0.101
12,CO[C@H]1O[C@H](CO)[C@@H](OC(=O)Nc2ccc3c(c2)OCO3)[C@H](OC(=O)Nc2ccccc2-c2ccccc2)[C@H]1OC(=O)Nc1ccccc1-c1ccccc1,0.384
13,CC1CC/C=C\[C@H]2OC34C=CCN(c5ccc6ccccc6c5)C(=O)[C@H]3N(C(C)CO)C(=O)[C@@H]4C2C(=O)O1 (stereo not given in full),-0.538
14,COC(=O)[C@@]1(Cc2ccc(OC)cc2)[C@H]2c3cc(C(=O)N4CCCC4)n(Cc4ccc(C(F)(F)F)nc4)c3C[C@H]2CN1C(=O)c1ccccc1,0.866
15,Cc1ccc(C(C)CC(O)C2C=CC3C(=O)N(C)C(=O)C3N2Nc2ccccc2)o1 (stereo not given),0.371
16,C=CC[C@@]1(C(=O)N(C)C)N=C(c2ccc(OCCCO)cc2)O[C@@H]1c1ccccc1CN=[N+]=[N-],0.886
17,COC(=O)[C@@]1(Cc2ccccc2)[C@H]2c3cc(C(=O)N4CCCC4)n(Cc4ccc(OC)c(OC)c4)c3C[C@H]2CN1C(=O)c1ccccc1,0.279
18,N#Cc1ccc(NN2C(C(O)C3CC=CCC3)C=CC3C(=O)N(c4ccccc4)C(=O)C32)cc1 (stereo not given),-0.694

row,SMILES,composite z-score
1,C=C(C)[C@@H]1CC=C(C(O)C2C=CC3C(=O)N(c4ccccc4)C(=O)C3N2Nc2ccc([N+](=O)[O-])cc2)CC1 (stereo not given in full),0.875
2,COc1ccc([Si](C)(C)[C@H]2[C@H](CCO)O[C@@]3(C(=O)N(Cc4cccc(N(C=O)c5ccccc5)c4)c4ccccc43)[C@@H]2C)cc1,0.939
3,CCCCC(O)C1C=CC2C(=O)N(c3ccccc3)C(=O)C2N1Nc1ccc([N+](=O)[O-])cc1 (stereo not given),0.47
4,COc1ccc([Si](C)(C)[C@@H]2[C@@H](CC(=O)N3CCC[C@H]3CO)O[C@]3(C(=O)N(Cc4ccc(N5CCOC5=O)cc4)c4ccccc43)[C@H]2C)cc1,0.515
5,CC(C)NC(=O)[C@@H]1c2ccccc2C(=O)N(Cc2ccccc2C(F)(F)F)[C@H]1c1ccc(CO)cc1,-0.371
6,CCCCCC1=C2CNC(Cc3ccccc3)(C(=O)OC)C=C2C(C)C1=O (stereo not given),-0.88
7,CN(C)c1ccc(C(O)C2C=CC3C(=O)N(Cc4ccccc4)C(=O)C3N2n2cnnc2)cc1 (stereo not given),0.131
8,O=C(NCC(O)CO)[C@@]1(CCS(=O)(=O)c2ccccc2)N=C(c2ccc(OCCCO)cc2)O[C@H]1c1ccccc1 (stereo not given in full),0.449
9,COCCCNC(=O)[C@@H]1c2ccccc2C(=O)N(Cc2ccc(OC(F)(F)F)cc2)[C@H]1c1ccc(CO)cc1,0.0966
10,Cc1ccc(F)cc1S(=O)(=O)N[C@H]1CCN(Cc2ccc(OC(C)C)cc2)C1,0.149
11,CC1CC/C=C\[C@H]2OC34C=CCN(c5ccc(Cl)cc5)C(=O)[C@H]3N(CCCCCCO)C(=O)[C@]4(C)C2C(=O)O1 (stereo not given in full),-2.03
12,O=C1C2C=CC(C(O)c3c(F)cccc3Cl)N(Nc3ccc([N+](=O)[O-])cc3)C2C(=O)N1c1ccccc1 (stereo not given),0.414
13,[N-]=[N+]=Nc1ccccc1[C@@H]1OC(c2ccc(OCCCO)cc2)=N[C@]1(CCS(=O)(=O)c1ccccc1)C(=O)NCC(O)CO (stereo not given in full),1.37
14,C=CC[C@@]1(C(=O)OC)N=C(c2ccc(OCCCO)cc2)O[C@@H]1c1ccccc1N=[N+]=[N-],0.288
15,COC(=O)[C@@]1(Cc2ccc(OC)cc2)[C@H]2c3cc(C(=O)N4CCCC4)n(CCn4cc([N+](=O)[O-])nc4C)c3C[C@H]2CN1C(=O)c1ccccc1,-0.236
16,CN1C(=O)C2C(C3CC3)C=C3CN(Cc4cccc(Cl)c4)[C@@H]([C@@H](O)Cc4ccccc4)C3C2C1=O (stereo not given in full),0.667
17,COc1ccccc1CN1C(=O)c2ccccc2[C@](Cc2ccccc2I)(C(=O)NCC(C)C)[C@@H]1c1ccc(CO)cc1,-0.0986
